Screens: PubChem BioAssay, several laboratories
A selection: hits, their analogues and other compounds. The true share with any hit is near 4.2%.
NALP1 inh = NALP1 inhibition; inhibition, % at 10 µM; S. cerevisiae NALP1/ASC/caspase-1 growth, X-gal OD620, 72 h; AID 2071; 0.61% of 280,000 active; in the data active = inhibition mostly above about 24%, no sharp cut-off; inactive = mostly below about 32%
tim10-1 inh = inhibits growth of tim10-1 mutant yeast | S. cerevisiae tim10-1 ts strain growth, BacTiter-Glo, 24 h | inhibition, % at 20 µM | 2.2% of 330,000 active;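 active = inhibition of at least 40%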;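 also: mutant grown at 25 °C; 0% = DMSO wells with yeast and 100% = wells holding no yeast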
PfHsp90 set2 = inhibits growth of yeast expressing Plasmodium falciparum Hsp90 | S. cerevisiae expressing PfHsp90, BacTiter-Glo ATP, 48 h; yeast lacking PDR1 and PDR3 efflux regulators | inhibition, % at 9.4 µM | 0.32% of 310,000 active;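 active = every replicate shows inhibition above about 80%, whatever the replicate mean, limit read from the data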;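 also: 0% = DMSO neutral controls and 100% = 20 µM radicicol positive controls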
TIM10 inh = TIM10 yeast growth inhibition; AID 463195; S. cerevisiae TIM10 strain growth, BacTiter-Glo luminescence, 24 h; 1.4% of 330,000 active; inhibition, % at 10 µM;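 active = inhibition of 40% or more at the single tested concentration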;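 also: wild-type TIM10 isogenic control strain grown at permissive 25 °C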
tim23-1 inh = growth inhibitors of tim23-1 mutant yeast; S. cerevisiae tim23-1 growth, BacTiter-Glo luminescence, 24 h; inhibition, % at 20 µM; 1.3% of 330,000 active;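 active = growth inhibition of the mutant yeast at or above 50%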;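 also: temperature-sensitive mutant grown at 25 °C; plate controls were DMSO-treated mutant yeast for no effect and medium wells lacking yeast for full effect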
NALP3 yeast inh = NALP3 inhibition in yeast. 0.39% of 330,000 active. Yeast reconstituted NLRP3/ASC/caspase-1, beta-gal luminescence, 24 h. inhibition, % at 10 µM;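 active = inhibition of 50% or more; inactive = inhibition below 50%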;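 also: plate controls were induced DMSO wells for no effect and uninduced yeast grown without galactose for full effect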
tim10 confirm = TIM10 yeast growth inhibition, confirmed. S. cerevisiae tim10 strain growth, BacTiter-Glo luminescence, 24 h. 63% of 4,600 active. shares compounds with TIM10 inh. inhibition, % at 10 µM;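 active = inhibition of yeast growth at or above a set limit in either of two replicates at 10 µM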;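 also: this counterscreen used the strain with wild-type TIM10; 0% = yeast with DMSO and 100% = medium wells lacking yeast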
* = called active by the depositor; · = no result shown.

SMILES | NALP1 inh | tim10-1 inh | PfHsp90 set2 | TIM10 inh | tim23-1 inh | NALP3 yeast inh | tim10 confirm
Cc1ccc(NC(=O)c2ccc3c(c2)OCCO3)cc1S(=O)(=O)Nc1cccc(Cl)c1 | 13 | 25 | -5 | 43* | 35 | 7 | -27
COc1ccccc1NC(=O)c1ccc2c(c1)nnn2C | 0 | -1 | 16 | -5 | 2 | 29 | ·
O=C(CCc1nnc2ccc(N3CCOCC3)nn12)Nc1ccc(F)cc1F | 11 | 0 | 1 | 4 | -5 | 5 | ·
Fc1ccc(NC(=S)N2N=CCC2c2ccccc2)cc1 (stereo not given) | 23 | 36 | -2 | 4 | 25 | 9 | ·
Cc1ccc(NC(=O)CN2C(=O)c3ccccc3C2=O)c(C)c1 | 23 | -25 | -16 | 97* | -13 | 20 | 1
Cc1nn(-c2ccc(Cl)cc2)c(Cl)c1/C=C(\C#N)C(N)=O | 27 | 26 | -93 | 19 | 48 | 13 | ·
Cn1cccc1/C=N/NC(=O)c1sc2ccccc2c1Cl | 1 | 8 | -46 | 46* | 46 | 26 | 49*
O=C(c1ccco1)N1CCN=C1SCc1cccc(F)c1 | -4 | -10 | 5 | 96* | 20 | 7 | -3
Cc1nc2c(ccc3nc(NC(=O)Cc4ccccc4)sc32)s1 | 30 | 38 | 6 | 42* | 37 | 26 | 45*
Cc1nc(S/C(C(=O)O)=C2/C(=O)Nc3ccccc32)n[nH]1 | · | 32 | 19 | 41* | 41 | 23 | 38*
Cc1cc(C(=O)COC(=O)CC2Sc3ccccc3NC2=O)c(C)n1-c1ccccc1 (stereo not given) | 39 | 36 | -8 | 57* | 26 | 4 | 32*
c1coc(C2Nc3ccccc3C3OCCC23)c1 (stereo not given) | 14 | -3 | · | -24 | -13 | 19 | ·
CN(CC(=O)Nc1c(Cl)cccc1Cl)C(=O)c1ccc(-n2cncn2)c([N+](=O)[O-])c1 | · | 7 | 22 | 12 | -4 | 18 | ·
O=C(OCCNc1ccc(C(F)(F)F)cc1[N+](=O)[O-])c1cc2ccccc2oc1=O | -4 | -13 | -10 | -16 | 2 | 22 | ·
O=C(COc1ccc(Cl)cc1)Nc1ccc2c(c1)CCC2 | 47 | -8 | 12 | 41* | 37 | 48 | -21
COc1ccnc(-n2cccc2C#N)c1C#N | 10 | 4 | 0 | 12 | 6 | -5 | ·
O=C(c1ccco1)N1CCN(C(=O)c2ccc(CS(=O)c3ccc(Cl)cc3)o2)CC1 (stereo not given) | -22 | 3 | -10 | -1 | -7 | 11 | ·
O=C1CC(N2CCN(c3ccccn3)CC2)C(=O)N1CC(c1ccccc1)c1ccccc1 (stereo not given) | 2 | 26 | -7 | 42* | 15 | 4 | 31
c1ccc(CCc2cc3ccccc3[nH]2)cc1 | · | 7 | -33 | 10 | 26 | 27 | ·
O=C(N/N=C/c1ccncc1)c1cc2c(ccc3ccccc32)o1 | 19 | -17 | 5 | 47* | 7 | 19 | 34*
O=C(Nc1cccc(NC(=O)c2ccc(-c3ccc(Br)cc3)o2)c1)c1ccccc1 | 4 | 1 | -16 | -40 | -10 | 10 | ·
Cc1cccc(CSCCNC(=S)Nc2ccccc2)c1 | 16 | 35 | -12 | 48* | 45 | 39 | 28
O=C(Oc1cccc2cccnc12)c1cccc([N+](=O)[O-])c1 | -9 | 4 | 11 | 8 | -2 | -3 | ·
FC(F)(F)c1cc(C(F)(F)F)c2ccc(N3CCN(c4ccc(Cl)cc4)CC3)nc2n1 | -6 | 18 | -10 | -29 | -36 | 12 | ·
c1ccc(C(CN2CCOCC2)c2ccccc2)cc1 | 4 | 9 | -9 | -3 | -5 | 2 | ·
SMILES | NALP1 inh | tim10-1 inh | PfHsp90 set2 | TIM10 inh | tim23-1 inh | NALP3 yeast inh | tim10 confirm
O=C(CCN1CCN(c2ccccc2F)CC1)c1ccc(Br)cc1 | -6 | 36 | 2 | 5 | 26 | 14 | ·
CCN(CC)C(=O)[C@H]1C[C@H](CC(=O)NCCc2ccccn2)C(=O)N2CCc3c([nH]c4cc(CCC(=O)N(C)C)ccc34)[C@]12C | · | 2 | 0 | -3 | 24 | · | ·
C=CCNC(=S)N/N=C/c1ccc(-c2ccc(OC)cc2)o1 | 20 | 15 | -34 | 42* | 17 | 12 | 36*
COc1ccc(/C=N/NC(=O)c2ccoc2C)cc1COc1ccc(Cl)cc1 | 6 | 37 | -27 | 51* | 25 | 0 | 5
COc1cccc(N2CCN(C(=O)c3ccc4nc(N5CCC(C)CC5)sc4c3)CC2)c1 | · | 31 | · | 42* | 39 | 17 | 42*
O=C(NCCO)c1ccc2c3n(nc2c1)-c1ccccc1CO3 | 21 | 13 | 6 | 11 | 5 | 10 | ·
COc1ccc(C2(C(=O)NCCc3ccccc3)CCCC2)cc1OC | 2 | 24 | 23 | -4 | 3 | -3 | ·
COC(=O)c1c(NC(=O)COc2ccc(Cl)cc2)sc2c1CC(C)(C)NC2(C)C | 26 | 39 | 7 | 46* | 44 | 22 | 31
Cc1ccc(C)c(-c2cc(C(=O)Nc3nccs3)c3ccccc3n2)c1 | 14 | 39 | 21 | 47* | 45 | -18 | 42*
Cc1cc(C)n(-c2nc(NC(C)(C)C)nc(NC(C)(C)C)n2)n1 | 8 | 35 | -31 | 45* | 42 | -15 | 43*
Cc1cc(C)cc(CC2CC(=O)N(c3ccc(Cl)cn3)C2=O)c1 (stereo not given) | 13 | 29 | 18 | 51* | 48 | 25 | 23
O=C1CCSc2c1ccc1ccccc21 | · | · | -23 | · | · | · | ·
COc1ccc([N+](=O)[O-])cc1NC(=O)Cc1ccccc1Cl | 24 | 16 | -18 | 0 | -1 | 7 | ·
CCc1ccccc1NC(=S)N(Cc1cccs1)C1CCCC1 | 3 | 34 | 4 | 40* | 11 | -14 | 15
COc1ccc(Cn2c(=O)oc3ccc(C)cc32)cc1 | 5 | -6 | 1 | 97* | 18 | 30 | 5
COc1ccc(/C=C2\CCC/C(=C\C=N\N(C)C)C2=O)cc1 | 3 | 26 | 24 | 31 | 31 | -9 | ·
CNC(=O)C1CC(=O)N(c2ccc(OCC(=O)NCc3ccccc3)cc2)C1 (stereo not given) | 0 | -8 | -18 | -3 | 6 | -5 | ·
O=C(CNc1ccc2ccccc2c1)N/N=C/c1ccc(C(=O)O)cc1 | -4 | 8 | -4 | 6 | 14 | 5 | ·
CS(=O)(=O)c1cccc(C(=O)OCC(=O)NCc2cccs2)c1 | · | 5 | -6 | 72* | 3 | -3 | -8
CC(C)Cn1c(-c2ccccc2F)n[nH]c1=S | 3 | 17 | · | 2 | 12 | 3 | ·
